The text below walks through data of PubChem BioAssay (NCATS).

Results filed as inconclusive are left out. The source made the active and inactive calls. Unless noted, calls follow the shape of the dose curve; as a rule, active = well fitted curve in either direction with a large enough effect (not every such curve was filed as active); inconclusive = small, poorly fitted or top-dose-only effect, or another doubt; inactive = flat fitted curve, though single readings scatter.

Experiment [1] addresses Lysosomal acid glucosylceramidase (Homo sapiens) (UniProt P04062). As to the kind of experiment: Glucocerebrosidase-p2 (AID 348; in the data active = potency below about 10 µM; also: potency is read from the fitted curve at half-maximal effect). As to conditions: purified GBA, blue fluorogenic substrate, 40 min. The gist of the method: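 Compounds titrated from 0.6 nM upwards against 0.2 nM enzyme in pH 5.9 citric acid/KH2PO4, taurocholate, tween-20; blue fluorogenic substrate 80 uM, 40 min room temperature, stopped and read Ex 365/Em 440 for AC50.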

Experiment [2] in a line: AP1 Signaling Pathway (AID 357).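 Also: ME-180 reporter cells stimulated with EGF at its EC50 level; % is scaled to controls: 0 for no effect and ±100 for the full control effect.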 The following applies: ME-180 AP-1-bla reporter, EGF-induced, beta-lactamase ratio, 5 h; at 7.69 µM (top of the series) unless noted. In outline:
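Cells are seeded overnight, exposed to compound titrations and an EC50 level of EGF for 5 hours at 37 °C, then loaded with CCF4 dye for 2.5 hours. Beta-lactamase activity under the AP-1 element is read as a blue/green ratio.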

The nature of experiment [3]: Stat Signaling Pathway (AID 446).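 Also: ME-180 cervical cancer cells given 40 pM IL-6 alongside compound; SIE-controlled beta-lactamase reporter measured as 460/530 nm FRET emission ratio; % is scaled to controls: 0 for no effect and ±100 for the full control effect.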 The following applies: ME-180 SIE beta-lactamase reporter, IL-6 stimulated, 5 h; at 7.69 µM (top of the series) unless noted. In outline:
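Screening format detects activators and inhibitors alike: ME-180 SIE-bla cells stimulated at 40 pM IL-6 for 5 hrs with compound, then dual-emission beta-lactamase read at 405 nm excitation.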

For experiment [4], the target named is Glucocorticoid receptor (Homo sapiens) (UniProt P04150). As to the kind of experiment: GR-EFC Redistribution (AID 451; calls by dose curve; also: potency is read from the fitted curve at half-maximal effect). As to conditions: CHO-K1 GR-EFC translocation, beta-gal luminescence, 2 h. In outline:
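CHO-K1 cells stably expressing nuclear-localized β-gal enzyme acceptor and GR fused C-terminally to the enzyme donor fragment; ligand-driven nuclear translocation restores β-gal by complementation. Compounds titrated up to 46 uM final, 2 h at 37 °C; luminescence read.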

Experiment [5] deals with Mitogen-activated protein kinase 10 (Mus musculus) (UniProt Q61831). As to the kind of experiment: JNK3 AlphaScreen Assay (AID 530).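 Also: kinase came from lysate of stimulated human HepG2 cells; signal reports phosphorylation of biotinylated GST-cJun 1-79 at Ser73 with 10 µM ATP; % is scaled to controls: 0 for no effect and ±100 for the full control effect.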 The following applies: JNK3 lysate, c-Jun phosphorylation; series mostly up to 57.1 µM. In outline:
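JNK3 came from HepG2 lysates pre-activated with IL-1beta and TNF-alpha and phosphorylated biotinylated GST-cJun (1-79) at 10 uM ATP, pH 7.6, room temperature. Compounds were titrated. AlphaScreen signal used anti-phospho-cJun (Ser73) antibody.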

The target in experiment [6] is 3',5'-cyclic-AMP phosphodiesterase 4B (Homo sapiens) (UniProt Q07343). As to the kind of experiment: qHTS Assay for Inhibitors of PDE-IV (AID 607; active = well fitted activation curve with a large enough effect in the main read-out, with a control signal flat, not every such curve was filed as active; also: % of control where 0% means no effect). As to conditions: HEK293 ACTOne CNG channel cells, membrane potential fluorescence; series mostly up to 22.9 µM. The gist of the method:
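The readout is membrane depolarisation from a cAMP-sensing CNG channel, detected with a potential dye at ex 535/em 590. Cells were HEK293-derived (endogenous PDE-IV) at 1000 cells/well, titrated up to 22.9 uM final.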
For orientation: Quantitative high-throughput screening tests each substance at several concentrations.

Experiment [7] in a line: qHTS Assay for Lipid Storage Modulators (AID 1519; calls by dose curve). As to conditions: Drosophila S3 cells, BODIPY lipid droplet/cell ratio, laser cytometry, cells loaded with oleic acid; for activity change, negative = inhibition: at 57.5 µM (top of the series). The gist of the method:
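Cells seeded at 5,000 per well were treated with compounds over a concentration series and loaded with oleic acid (400 uM, as added). Lipid droplet fluorescence (488 nm excitation, 500-530 nm channel) was read by laser-scanning cytometry and normalized to 20 uM Triacsin C.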

Experiment [8] can be described thus: Primary qHTS for small molecule stabilizers of the endoplasmic reticulum resident proteome: Secreted ER Calcium Modulated Protein (SERCaMP) assay (AID 1508630; active = well fitted curve in the direction sought with a large enough effect; an effect the other way counts as inactive or inconclusive; also: % is scaled to controls: 0 for no effect and ±100 for the full control effect). As to conditions: SH-SY5Y GLuc-SERCaMP (Gaussia luciferase released on ER calcium loss) secretion, thapsigargin, luminescence; series mostly up to 38.4 µM. The gist of the method:
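GLuc-SERCaMP-expressing SH-SY5Y cells, pretreated 16 h with compound, are challenged with thapsigargin to empty ER calcium stores; after 4 h, coelenterazine is added directly to the medium and luminescence is imaged.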

Experiment [9] addresses Glucocorticoid receptor (Homo sapiens) (UniProt P04150). As to the kind of experiment: GR-GFP Redistribution (AID 450;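 active = compounds whose dose series gives a full or clear partial fitted curve of increased nuclear translocation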; also: potency is read from the fitted curve at half-maximal effect). The following applies: U2OS GR-GFP nuclear translocation, laser cytometry, 2 h.
Experiment [10] is described as follows: Confirmation and Secondary Assay for Modulators of Hemoglobin Beta Chain Splicing at IVS2 705 locus (AID 930; active = well fitted curve in the direction sought with a large enough effect; an effect the other way counts as inactive or inconclusive;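 also: HeLa cells stably expressing the EGFP-705 splicing reporter; % of control where 0% means no effect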). The following applies: HeLa EGFP-705 splicing reporter, GFP fluorescence, 48 h; series mostly up to 38.3 µM. The gist of the method: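 Splice-correction reporter: EGFP cDNA split by beta-globin intron 2 bearing the 705 mutation, stably in HeLa. Compound incubation 2 days, 37C; fluorescent objects 5-250 µm summed per well.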

Experiment [11] has as its target Ubiquitin carboxyl-terminal hydrolase 1 (Homo sapiens) (UniProt O94782). As to the kind of experiment: Inhibitors of USP1/UAF1: Pilot qHTS (AID 504865; active = well fitted curve in the direction sought with a large enough effect; an effect the other way counts as inactive or inconclusive;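 also: rhodamine fluorescence freed from ubiquitin-rhodamine substrate followed over time; top concentration of the series differs between compounds; % is scaled to controls: 0 for no effect and ±100 for the full control effect; nearly all actives have a fitted effect of over 35% in size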). As to conditions: purified USP1/UAF1, Ub-rhodamine cleavage fluorescence; series mostly up to 54.9 µM. The gist of the method:
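USP1/UAF1 complex (1nM) preincubated with compound 15 min at room temperature, then Ub-Rho substrate (150nM final) added. Fluorescence read kinetically at 480/540 nm, 6 reads every 60 seconds. Buffer: 50mM HEPES pH 7.8, 0.5mM EDTA, 0.1 mg/ml BSA, 1mM TCEP, 0.01% Tween-20.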

[12] abbreviates: measured here: cell count channel max response.
The mark [13] stands for this setting: measured here: lipid channel max response.

Glucocorticoid receptor (Homo sapiens), sequence (P04150 whole entry, looked up, the tested form may be a part): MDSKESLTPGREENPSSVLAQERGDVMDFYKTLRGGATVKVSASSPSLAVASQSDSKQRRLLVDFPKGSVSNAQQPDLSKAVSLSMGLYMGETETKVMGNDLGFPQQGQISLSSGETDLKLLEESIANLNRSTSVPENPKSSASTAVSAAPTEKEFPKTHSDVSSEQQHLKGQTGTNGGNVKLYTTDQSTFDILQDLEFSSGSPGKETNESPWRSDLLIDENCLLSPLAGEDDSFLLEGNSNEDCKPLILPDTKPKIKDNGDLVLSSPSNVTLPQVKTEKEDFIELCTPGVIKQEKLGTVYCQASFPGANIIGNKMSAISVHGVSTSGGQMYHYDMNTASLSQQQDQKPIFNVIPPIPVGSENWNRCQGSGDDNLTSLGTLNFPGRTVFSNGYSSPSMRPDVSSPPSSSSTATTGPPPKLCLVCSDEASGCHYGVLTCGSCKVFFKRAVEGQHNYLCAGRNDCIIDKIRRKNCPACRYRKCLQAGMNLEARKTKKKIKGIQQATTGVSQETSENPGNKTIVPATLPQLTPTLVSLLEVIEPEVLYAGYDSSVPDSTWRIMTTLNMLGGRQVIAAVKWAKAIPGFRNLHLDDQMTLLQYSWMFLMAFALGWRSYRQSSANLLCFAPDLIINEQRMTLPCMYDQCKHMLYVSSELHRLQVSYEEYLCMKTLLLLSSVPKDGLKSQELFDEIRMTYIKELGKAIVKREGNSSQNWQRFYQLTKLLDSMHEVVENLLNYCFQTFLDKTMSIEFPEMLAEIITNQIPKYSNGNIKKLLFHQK
3',5'-cyclic-AMP phosphodiesterase 4B (Homo sapiens), sequence (Q07343 whole entry, looked up): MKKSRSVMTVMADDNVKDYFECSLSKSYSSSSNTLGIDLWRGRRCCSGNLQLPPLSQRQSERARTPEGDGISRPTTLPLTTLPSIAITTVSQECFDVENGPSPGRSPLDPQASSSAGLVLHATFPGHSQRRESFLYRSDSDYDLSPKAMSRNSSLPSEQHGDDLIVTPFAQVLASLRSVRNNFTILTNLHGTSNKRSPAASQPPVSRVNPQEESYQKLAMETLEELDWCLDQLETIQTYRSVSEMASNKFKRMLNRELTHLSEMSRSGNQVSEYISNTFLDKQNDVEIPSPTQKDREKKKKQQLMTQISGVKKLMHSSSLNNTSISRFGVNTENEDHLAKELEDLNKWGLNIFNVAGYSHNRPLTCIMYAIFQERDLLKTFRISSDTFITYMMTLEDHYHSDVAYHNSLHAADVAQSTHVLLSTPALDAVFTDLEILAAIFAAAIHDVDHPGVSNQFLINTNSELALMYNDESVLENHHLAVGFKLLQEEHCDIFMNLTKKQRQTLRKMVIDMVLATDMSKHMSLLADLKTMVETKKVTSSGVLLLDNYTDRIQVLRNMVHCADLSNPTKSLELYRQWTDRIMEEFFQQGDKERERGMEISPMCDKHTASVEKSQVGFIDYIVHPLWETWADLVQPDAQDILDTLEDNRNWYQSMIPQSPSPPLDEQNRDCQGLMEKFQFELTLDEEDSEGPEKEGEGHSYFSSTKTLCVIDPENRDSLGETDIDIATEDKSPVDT
Lysosomal acid glucosylceramidase (Homo sapiens), sequence (P04062 whole entry, looked up): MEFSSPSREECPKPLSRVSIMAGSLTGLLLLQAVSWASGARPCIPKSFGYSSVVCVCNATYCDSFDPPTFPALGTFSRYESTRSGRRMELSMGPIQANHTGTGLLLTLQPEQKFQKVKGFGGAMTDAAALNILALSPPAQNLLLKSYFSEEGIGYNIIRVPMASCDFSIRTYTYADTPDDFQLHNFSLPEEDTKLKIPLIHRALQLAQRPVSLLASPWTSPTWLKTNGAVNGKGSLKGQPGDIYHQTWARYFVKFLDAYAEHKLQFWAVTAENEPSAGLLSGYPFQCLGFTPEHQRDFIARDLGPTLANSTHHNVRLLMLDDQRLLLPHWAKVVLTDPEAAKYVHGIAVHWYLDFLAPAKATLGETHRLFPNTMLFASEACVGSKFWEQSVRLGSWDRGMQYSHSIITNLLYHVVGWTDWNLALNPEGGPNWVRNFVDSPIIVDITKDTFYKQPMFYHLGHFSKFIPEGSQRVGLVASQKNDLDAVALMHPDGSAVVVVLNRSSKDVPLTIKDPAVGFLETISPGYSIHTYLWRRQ
Ubiquitin carboxyl-terminal hydrolase 1 (Homo sapiens), sequence (O94782 whole entry, looked up): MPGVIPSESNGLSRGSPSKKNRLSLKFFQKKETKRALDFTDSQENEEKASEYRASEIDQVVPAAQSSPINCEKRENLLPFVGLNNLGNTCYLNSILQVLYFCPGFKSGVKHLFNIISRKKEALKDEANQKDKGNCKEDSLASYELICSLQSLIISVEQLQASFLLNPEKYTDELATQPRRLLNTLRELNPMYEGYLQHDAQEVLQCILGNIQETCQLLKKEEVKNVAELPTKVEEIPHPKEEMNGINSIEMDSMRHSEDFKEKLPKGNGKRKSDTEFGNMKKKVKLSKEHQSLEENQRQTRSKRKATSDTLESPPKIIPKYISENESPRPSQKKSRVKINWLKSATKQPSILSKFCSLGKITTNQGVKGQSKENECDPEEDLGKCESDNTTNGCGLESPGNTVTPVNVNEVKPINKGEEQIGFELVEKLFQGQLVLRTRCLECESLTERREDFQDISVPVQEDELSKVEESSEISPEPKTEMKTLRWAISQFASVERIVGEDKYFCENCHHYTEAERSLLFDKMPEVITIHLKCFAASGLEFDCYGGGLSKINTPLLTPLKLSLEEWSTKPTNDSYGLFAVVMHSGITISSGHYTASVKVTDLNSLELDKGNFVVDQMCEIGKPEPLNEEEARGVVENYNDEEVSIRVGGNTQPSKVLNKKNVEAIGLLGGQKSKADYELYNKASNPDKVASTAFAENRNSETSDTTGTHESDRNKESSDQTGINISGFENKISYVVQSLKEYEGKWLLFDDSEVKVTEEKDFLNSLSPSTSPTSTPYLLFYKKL

`CC(=O)N1CCC2(CCCN(c3ccncc3)C2)CC1`: the Potency in experiment [1] is > 11.4 µM (inactive); in experiment [4], > 46 µM (inactive). Besides, the values for the activity change, negative = inhibition in experiment [2] and in [7] were -16.6% (inactive) and 4.08% (inactive), respectively. For the same compound, the activity, negative = inhibition in experiment [3] is -5.29% (inactive). Further, the Potency entry in experiment [5] and in experiment [6] was “inactive” each time. Further, the max response was determined as 1.51% in experiment [7] (setting [12]) and 7.47% in experiment [7] (setting [13]). Moreover, the outcome in experiment [8] was inactive.

Turning to `O=C(c1cnccn1)N1CCC2(CCN(Cc3cc(C(F)(F)F)cc(C(F)(F)F)c3)CC2)CC1`, the Potency in experiment [1] was > 11.4 µM (inactive); in experiment [4], > 46 µM (inactive). Moreover, the activity change, negative = inhibition in [2] is 6.25% (inactive); in experiment [7], 2.5% (inactive). Further, the activity, negative = inhibition in experiment [3] was -5.04% (inactive). The Potency entry in [5] and in experiment [6] was “inactive” in each case. In addition, the max response in [7] (setting [12]) is 13.6%; in [7] (setting [13]) it was 15.1%. Besides, the result in experiment [8] was inactive.

In the case of `COCC(=O)N1CCC2(CCCN(C(c3ccccc3)c3ccccc3)C2)CC1`, the Potency was > 11.4 µM (inactive) in experiment [1] and > 46 µM (inactive) in [4]. Moreover, the activity change, negative = inhibition was -6.37% (inactive) in experiment [2] and -0.272% (inactive) in experiment [7]. In experiment [3], the activity, negative = inhibition was 16.7% (inactive). The Potency result in [5] and in [6] was “inactive” each time. The max response in experiment [7] (setting [12]) stood at 15.7%; in experiment [7] (setting [13]), 20.6%. Further, the result in experiment [8] was inactive.

Turning to `Cn1cccc1C(=O)N1CCC2(CCN(Cc3ccc(C#N)cc3)CC2)CC1`, the results for the Potency in [1] and in experiment [4] were > 11.4 µM (inactive) and > 46 µM (inactive), respectively. In addition, the activity change, negative = inhibition was 11.1% (inactive) in [2] and 0.873% (inactive) in [7]. In experiment [3], the activity, negative = inhibition is -2.38% (inactive). Moreover, the Potency entry in experiment [5] and in experiment [6] was “inactive” throughout. For the same compound, the max response in experiment [7] (setting [12]) is 7.43%; in experiment [7] (setting [13]), 9.77%. Also, the outcome in experiment [8] was inactive.

Turning to `N#Cc1ccc(CN2CCCC3(CCN(C(=O)c4csnn4)CC3)C2)cc1`, the Potency was > 11.4 µM (inactive) in experiment [1] and > 46 µM (inactive) in experiment [4]. In addition, the activity change, negative = inhibition is -6.06% (inactive) in experiment [2] and -0.464% (inactive) in experiment [7]. Further, in experiment [3], the activity, negative = inhibition is 1.34% (inactive). For the same compound, the Potency result in experiment [5] and in [6] was “inactive” throughout. The max response was -10.9% in experiment [7] (setting [12]) and -8.04% in experiment [7] (setting [13]). The outcome in experiment [8] was inactive.

For the compound `N#Cc1ccc(CN2CCCC3(CCN(C(=O)c4ccco4)CC3)C2)cc1`, the values for the Potency in experiment [1] and in experiment [4] were > 11.4 µM (inactive) and > 46 µM (inactive), respectively. Besides, the activity change, negative = inhibition is -7.19% (inactive) in experiment [2] and -5.76% (inactive) in [7]. For the same compound, in [3], the activity, negative = inhibition is 4.81% (inactive). For the same compound, the Potency result in experiment [5] and in [6] was “inactive” throughout. Moreover, the results for the max response in [7] (setting [12]) and in experiment [7] (setting [13]) were -5.31% and -10.9%, respectively. For the same compound, the outcome in [8] was inactive.

For `COc1ccc2[nH]cc(CCNc3nc(-c4cccc(NS(C)(=O)=O)c4)nc4ccccc34)c2c1`, the Potency in experiment [1] is > 11.4 µM (inactive); in experiment [9], > 46 µM (inactive); in [4], > 46 µM (inactive). Also, the activity change, negative = inhibition was -29.4% (inactive) in experiment [2] and 8.36% (inactive) in experiment [7]. In experiment [3], the activity, negative = inhibition is -28.4% (inactive). In addition, the Potency entry in [5], in experiment [6] and in [11] was “inactive” throughout. Moreover, the call in experiment [10] and in [8] was inactive. In addition, the max response was -14.6% in experiment [7] (setting [12]) and -4.03% in experiment [7] (setting [13]).

For the compound `Cc1noc(C)c1C(=O)N1CCC2(CC1)CCN(c1ccccn1)CC2`, the Potency in experiment [1] was > 11.4 µM (inactive); in [4], > 46 µM (inactive). The activity change, negative = inhibition was 0.789% (inactive) in [2] and 5.25% (inactive) in experiment [7]. Also, in experiment [3], the activity, negative = inhibition was -0.0391% (inactive). Moreover, the Potency result in experiment [5] and in experiment [6] was “inactive” throughout. The max response was 8.43% in experiment [7] (setting [12]) and 16.7% in experiment [7] (setting [13]). For the same compound, in [8], the result was inactive.
